From PubChem BioAssay AID1259418 (Broad Institute, 2018) come the findings set out here.

Among all 3,400 compounds or so, about 840 (25%) were called active. Roughly 11% stayed inconclusive and do not appear here. The list is a sample of the results. Results with a measured potency or affinity are listed apart. A number with no mark means an inactive call.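 The calls were made as follows: active = fitted half-maximal concentration of signal decrease at or below twice the sample's top tested concentration; inconclusive = flat curve between -70 and -30 percent, or poor fit; inactive = flat within 30 percent, signal rise, or potency above limit.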

The nature of this test: T. gondii growth inhibition with IFN-gamma, dose response, cell-based, ME49Luc, HeLa, luciferase, 72 h (AID 1259418). The settings on record: T. gondii ME49Luc in IFN-y HeLa, hits give low values, -100% = high-dose IFN-γ control wells; at 19.5 µM unless noted.
Take `Cc1ccc2c(c1C)-n1cccc1C1(CCN(C(=O)c3cccc(N(C)C)c3)CC1)N2`: the max activity is -17.3% [at 0.35 µM].
Next, `COCCC(=O)N1C[C@H](OCc2ccccn2)[C@@H]2COC[C@@H]21`: 46.2%; `COc1ccc(CCC(=O)N2CCC[C@@H]2C(=O)NCCc2csc(-c3ccccc3)n2)cc1`: 15.9% [at 2.6 µM]; `COCCN1CCc2nc(SCc3nc(-c4ccc(C)cc4)oc3C)[nH]c(=O)c2C1`: -13.7% [at 2.6 µM].
Regarding `COc1ccc(-c2nc(Cn3nnc(-c4nc(-c5cccc(C(F)(F)F)c5)no4)c3C)c(C)o2)cc1`, the max activity was -6.58% [at 5 µM].
As for `CCOc1ccc(NC(=O)Nc2ccc(-c3nc(-c4cccc(Br)c4)co3)cc2)cc1`, the max activity was 4.75% [at 10 µM].
For `COc1cccc(-c2nc3c(s2)CN(S(=O)(=O)c2ccc(F)cc2)CC3)c1`, the max activity was 19.6%.
With `COc1ccc(-c2nc(Nc3cc(F)ccc3F)c3ccccc3n2)cc1`, the max activity is 38%.
`COc1ccc(-c2nc3c(s2)CN(S(=O)(=O)c2ccc(CC(C)C)cc2)CC3)cc1`: the max activity is -5.7% [at 10 µM].
In the case of `CCOC(=O)C1CCC(CNC(=O)Nc2ccc(-c3nc(-c4cc(C)ccc4C)co3)cc2)CC1` (stereo unspecified), the max activity was 10.8% [at 0.16 µM].
Take `Cc1cc(C2CCCN2C(=O)Cn2nc(C(F)(F)F)cc2C)on1` (stereo unspecified): the max activity was 9.62% [at 0.16 µM].
Next, `Cc1ccc(-c2coc(-c3ccc(NC(=O)NC4CCCC4)cc3)n2)c(C)c1`: 13.7%.
Regarding `Cc1nc(OCC(=O)Nc2ccccc2F)c2ccccc2n1`, the max activity is 19.1% [at 0.16 µM].
With `COCCN1CCc2nc(SCc3nc(-c4cccc(C)c4)oc3C)[nH]c(=O)c2C1`, the max activity was 12% [at 0.16 µM].
Regarding `Cc1ccc(C)c(NC(=O)CN2CCC3(CC2)N=C(c2cccc(F)c2)C(=O)N3)c1`, the max activity was -32.1%.
`CCN1CCn2c(-c3cccc(F)c3)cnc2C12CCN(c1ncccn1)CC2`: the max activity is 40.4%.
On to `COc1ccc(-c2nc(NC(C)c3ccccc3)c3ccccc3n2)cc1` (stereo unspecified), for which the max activity is 18.4% [at 5 µM].
With `COc1ccc(C(=O)N2CCC3(CC2)Nc2ccc(C)c(C)c2-n2cccc23)c(OC)c1`, the max activity was -29.7% [at 0.16 µM].
Turning to `Cc1ccc(C)c(-c2coc(-c3ccc(NC(=O)c4ccc(Br)o4)cc3)n2)c1`, the max activity is 9.77% [at 10 µM].
As for `CN1C(=O)CCc2cc(NC(=O)c3cccnc3)ccc21`, the max activity was -16.3% [at 0.16 µM].
Turning to `COc1ncccc1NC(=O)c1cc(-c2cnc(N3CCCC3)nc2)cn1CC1CC1`, the max activity was 6%.
As to `O=C(NCc1ccc(F)cc1F)c1cc(-c2cnc(N3CCCC3)nc2)cn1CC1CC1`, the max activity was -11.3% [at 0.038 µM].
On to `COCCN1CCc2c(cnc(-c3cccnc3)c2C(=O)O)C1`, for which the max activity was 17.7% [at 2.6 µM].
As for `COC(=O)[C@@H]1C[C@@H](N(C)C)CN1S(=O)(=O)c1c(C)ccc2nsnc12`, the max activity is 25.5%.
Turning to `Cc1ccc(-c2coc(-c3ccc(NC(=O)COc4ccc(F)cc4)cc3)n2)cc1`, the max activity was -52.1% [at 0.68 µM].
Take `O=C(NCc1ccc(F)cc1)Nc1ccc(-c2nc(-c3ccccc3)co2)cc1`: the max activity is 16.3% [at 1.35 µM].
With `COc1cccc(C(=O)N2CCC(C(=O)NCCc3csc(-c4ccccc4)n3)CC2)c1`, the max activity was -23.1%.
Next, `COc1ccc(C(=O)N2CCC(C(=O)NCCc3csc(-c4ccccc4)n3)CC2)cc1`: 12.2% [at 0.16 µM]; `CCOC(=O)C1CCN(C(=O)c2ccc(-c3csc(C4CC4)n3)cc2)CC1`: 40.1%.
As to `COc1ccc(-c2nc(N3CCN(c4cccc(C)c4)C(C)C3)c3ccccc3n2)cc1` (stereo unspecified), the max activity is 60.7%.
With `Cc1ccc(-c2nc(Cn3nnc(-c4nc(-c5ccc(C(F)(F)F)cc5)no4)c3C)c(C)o2)cc1`, the max activity is 11.8% [at 0.35 µM].
As to `CCc1nc(OCC(=O)Nc2ccccc2C)c2ccccc2n1`, the max activity was 13% [at 0.16 µM].
Regarding `O=C(CCC1N=C2c3ccccc3N=C(SCc3ccccc3Cl)N2C1=O)NCc1ccco1` (stereo unspecified), the max activity is 35.4% [at 10 µM].
Regarding `CCOC(=O)c1ccc(NC(=O)Nc2ccc(-c3nc(-c4ccc(C)cc4C)co3)cc2)cc1`, the max activity was 15.1% [at 0.16 µM].
As for `CCOc1ccc(NC(=O)Nc2ccc(-c3nc(-c4ccccc4)co3)cc2)cc1`, the max activity is 55.1%.
Consider `COc1ccc2c(c1)NC1(CCN(C(=O)c3ccc(Br)o3)CC1)c1cccn1-2`, for which the max activity was 8.21% [at 0.35 µM].
On to `CC(C)(C)NC1=NCCNC12CCN(S(=O)(=O)c1ccc3c(c1)CCCC3)CC2`, for which the max activity is -19.2% [at 0.35 µM].
`COc1ccc(NC(=O)Nc2ccc(-c3nc(-c4ccccc4)co3)cc2)c(OC)c1`: the max activity was 53.6% [at 10 µM].
Take `O=C(CC(F)(F)F)N1C[C@@H]2[C@H](c3ccccc31)[C@H](CO)N2CC1CCOCC1`: the max activity is 54.6%.
Consider `Cc1oc(-c2ccccc2Cl)nc1Cn1c(=O)c2cccnc2n(-c2ccccc2)c1=O`, for which the max activity is 6.15% [at 5 µM].
Take `COc1cccc(N2CCN(C(=O)CC3Nc4c5ccccc5nc(=S)n4C3=O)CC2)c1` (stereo unspecified): the max activity is 50.6%.
Take `O=C(CCC1Nc2c3ccccc3nc(=S)n2C1=O)N1CCN(c2ccccc2F)CC1` (stereo unspecified): the max activity was 35.9%.
Next, `O=C(CC1Nc2c3ccccc3nc(=S)n2C1=O)N1CCN(c2cccc(C(F)(F)F)c2)CC1` (stereo unspecified): 105%; `COc1ccccc1CNC(=O)CCC1Nc2c3ccccc3nc(=S)n2C1=O` (stereo unspecified): 15% [at 2.6 µM]; `Cc1ccc(C)c(N2CCN(C(=O)CC3Nc4c5ccccc5nc(=S)n4C3=O)CC2)c1` (stereo unspecified): 190% [at 10 µM].
Next, `Cc1ccc(Cl)cc1N1CCN(C(=O)CC2Nc3c4ccccc4nc(=S)n3C2=O)CC1` (stereo unspecified): 25.8% [at 0.35 µM]; `Cc1cccc(-c2nc(Cn3nnc(-c4nc(-c5ccc(OC(F)(F)F)cc5)no4)c3C)c(C)o2)c1`: -4.39% [at 0.35 µM]; `Cc1oc(-c2cccc(Cl)c2)nc1CSc1nc2c(c(=O)[nH]1)CN(Cc1ccccc1)CC2`: 20.2% [at 0.35 µM].
On to `CCCc1cc(C2CCCN2C(=O)c2cc(C(F)(F)F)nn2C)no1` (stereo unspecified), for which the max activity was 13.3% [at 0.16 µM].
Next, `COc1ccc(CNc2nc(SCc3ccccc3F)nc3ccccc23)cc1`: 8.85% [at 0.68 µM]; `Clc1ccccc1CSc1nc(NCCc2ccccc2)c2ccccc2n1`: 13.2% [at 5 µM]; `Fc1ccccc1CSc1nc(NCc2ccco2)c2ccccc2n1`: 15% [at 2.6 µM].
Take `Clc1ccc(CNc2nc(SCc3ccccc3Cl)nc3ccccc23)cc1`: the max activity is -19% [at 10 µM].
Consider `Cc1nc(N2CCOCC2)nc2c1CCN(C(=O)C1CC1)CC2`, for which the max activity is 58.7%.
Consider `Clc1ccc(-n2ncc3c(NC4CCCCCCCCCCC4)ncnc32)cc1`, for which the max activity is -21.9% [at 10 µM].
Next, `COC(=O)CC(=O)Nc1ccc(-c2nc(-c3ccc(C)cc3C)co2)cc1`: 87.6%; `COc1cc(C(=O)Nc2ccc(-c3nc(-c4ccccc4)co3)cc2)cc(OC)c1OC`: -19.1% [at 0.16 µM].
In the case of `Cc1ccc(-c2coc(-c3ccc(NC(=O)c4ccccc4C)cc3)n2)cc1`, the max activity was 104%.
Next, `Cc1ccccc1C(=O)Nc1ccc(-c2nc(-c3ccccc3)co2)cc1`: 95.8% [at 10 µM]; `COc1ccccc1NC(=O)Nc1ccc(-c2nc(-c3ccc(C)cc3)co2)cc1`: -11.4% [at 0.35 µM].
Regarding `Cc1cc(C)c2c(=O)n(Cc3nc(-c4ccccc4Cl)oc3C)c(=O)n(-c3ccccc3)c2n1`, the max activity was -23.7% [at 10 µM].
As to `Cc1ccc(-c2coc(-c3ccc(NC(=O)Nc4cccc(F)c4)cc3)n2)cc1`, the max activity is -17.7% [at 0.35 µM].
Next, `Cc1ccc(S(=O)(=O)Nc2ccc(-c3nc(-c4ccc(C)c(C)c4)co3)cc2)cc1`: 33.8% [at 10 µM]; `Cc1oc(-c2cccc(Cl)c2)nc1Cn1nnc(-c2nc(-c3cccnc3)no2)c1C`: 8.12% [at 10 µM].
Regarding `C/C=C/c1ccc(C2[C@H]3CNC[C@@H]2N3Cc2cc(F)ccc2F)cc1` (stereo partly specified), the max activity is 24.5% [at 10 µM].
Next, `COCCCN=C(Nc1ccc(C(=O)O)cc1)N1CCN(c2ncnc3ccccc23)CC1`: 14.9%; `Cc1ccc(-n2ncc3c(NCCCN4CCCC4=O)ncnc32)c(C)c1`: 50%.
Consider `CCc1ccccc1Nc1ncnc2c1cnn2-c1cccc(C)c1`, for which the max activity was 24.1% [at 10 µM].
With `COc1ccc(CCNc2ncnc3c2cnn3-c2cccc(C)c2)cc1OC`, the max activity was 11.8% [at 1.35 µM].
On to `Clc1ccc(-n2ncc3c(NCCc4ccccc4)ncnc32)cc1`, for which the max activity is 36%.
`Cc1cccc(Nc2ncnc3c2cnn3-c2ccc(C)cc2C)c1`: the max activity is -13.4% [at 10 µM].
As to `Cc1cccc(-n2ncc3c(NCCc4ccccc4)ncnc32)c1`, the max activity is -21.4% [at 0.35 µM].
For `Clc1cccc(CNc2ncnc3c2cnn3-c2ccccc2)c1`, the max activity was 95.5% [at 10 µM].
Next, `Cc1cccc(-n2ncc3c(NCCCn4ccnc4)ncnc32)c1`: 38.7% [at 5 µM]; `C=CCNc1ncnc2c1cnn2-c1ccc(C)cc1C`: 27.6% [at 5 µM].
Consider `COC(=O)CC(=O)Nc1ccc(-c2nc(-c3ccccc3)co2)cc1`, for which the max activity was 102%.
